Source: PubChem BioAssay AID602340 (Broad Institute, 2012)
About 2,600 (0.79%) of roughly 330,000 compounds were called active. The list comes from a sample in which actives are over-represented; it also holds similar structures and randomly drawn compounds. A number with no mark means an inactive call.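 The calls were made as follows: active = mean ATP rescue above about 67%, or every replicate alone reaching that limit (limit read from the data, passing the limit was not always enough); inconclusive = no clear call, values can overlap the other calls; inactive = mean under the limit and some replicate under it.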

experiment: protection of differentiated C2C12 cells from simvastatin – single point, plate reader, primary screen (AID 602340); conditions: C2C12 myotubes + simvastatin, ATP luminescence, 48 h; at 7.49 µM; stronger effect = higher value; scaled: DMSO 0, geranylgeraniol control 100;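 also: myotubes were challenged with 10 µM simvastatin during compound exposure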

Compound	rescue of ATP level
O=C(C[C@H]1CC[C@H]2[C@@H](COC[C@@H](O)CN2CC2CCOCC2)O1)NCc1ccc(Cl)cc1	7.95%
CC(=O)N1[C@@H]2c3ccc(-c4ccccc4)c(=O)n3C[C@@H]2[C@@H](CO)[C@@H]1C(=O)NCc1ccccc1F	5.23%
CO[C@@H]1CN(C)C(=O)c2cc(NC(=O)NC(C)C)ccc2OC[C@@H](C)N(CC2CC2)C[C@@H]1C	3.47%
CO[C@@H]1CN(C)C(=O)c2cc(NS(=O)(=O)c3ccc(C)cc3)ccc2OC[C@H](C)N(Cc2nccs2)C[C@@H]1C	1.93%
CCCNC(=O)N1[C@@H]2CN(C)c3ccccc3[C@@H]2[C@@H]1CO	9.21%
C[C@@H]1CN([C@H](C)CO)C(=O)c2cc(NC(=O)Cc3cn(C)c4ccccc34)ccc2O[C@@H]1CN(C)S(=O)(=O)c1cccs1	34.2%
CC(=N\NC(=O)c1cc(Br)ccc1O)/C(=N/O)C(=O)Nc1ccccc1	-1.86%
O=C(Nc1ccc(Cl)cc1)c1cc2nc(C3CC3)cc(C(F)(F)F)n2n1	98.2% (active)
Cc1ccc(S(=O)(=O)NCCC(=O)Nc2ccc(C)c(Cl)c2)cc1C	1.52%
C[C@@H]1CN([C@H](C)CO)C(=O)Cc2cc(NC(=O)Cn3cnnn3)ccc2O[C@H]1CN(C)Cc1ccc(Cl)c(Cl)c1	18.5%
CC1CCN(c2nc3c(c(=O)[nH]c(=O)n3C)n2CCCc2ccccc2)CC1	144% (active)
COc1ccc(O)c(/C=N/N=C/c2cccc([N+](=O)[O-])c2)c1	9.95%
COc1ccc(OC)c2c(N)c(C#N)c(C(F)(F)C(F)(F)F)nc12	89.2% (active)
COc1ccc2nc(N3C(=O)C(O)=C(C(=O)c4ccco4)C3c3ccco3)sc2c1 (stereo unspecified)	9.9%
CNC(=O)C[C@H]1CC[C@@H]2[C@H](COc3ccc(NC(=O)Nc4cccc(F)c4)cc3C(=O)N2C)O1	-6.73%
O=C(NCc1nnnn1-c1ccc(Cl)cc1)c1ccc([N+](=O)[O-])o1	89% (active)
OCc1ccc(OCCCOc2cccc3cccnc23)cc1	7.29%
COc1ccc(NC(=O)CNC(=O)Cc2ccccc2)cc1OC	-3.67%
CCc1ccc(N2CC(C(=O)Nc3ccc(S(=O)(=O)Nc4nccs4)cc3)CC2=O)cc1 (stereo unspecified)	2.04%
CCCNC(=O)C[C@H]1C[C@@H]2c3cc(NC(=O)C4CCOCC4)ccc3O[C@@H]2[C@@H](CO)O1	-1.71%
Cc1ccc(C2(c3ccc(C)cc3)NC(=O)N(Cc3c(C)noc3C)C2=O)cc1	195% (active)
Cc1c(Cl)c([N+](=O)[O-])nn1Cc1ccc(C(=O)N/N=C\c2cc(Cl)ccc2O)o1	74.2% (active)
COc1ccccc1-c1nnc(SCC(=O)N2CC(C)CC(C)C2)o1 (stereo unspecified)	120% (active)
CCOC(=O)c1c(-c2ccc(C)cc2C)csc1NC(=O)CSc1nnnn1C	8.4%
C[C@@H]1CCCCO[C@@H](CN(C)Cc2ccc3c(c2)OCO3)[C@H](C)CN([C@@H](C)CO)C(=O)c2cc(NS(C)(=O)=O)ccc2O1	-0.957%
CO[C@@H]1CN(C)C(=O)c2ccc(NC(=O)c3ccc(F)cc3)cc2OC[C@H](C)NC[C@@H]1C	-3.77%

Compound	rescue of ATP level
C[C@@H](NC(=O)C[C@@H]1CC[C@H](NC(=O)Cc2ccccn2)[C@H](CO)O1)c1ccccc1	4.66%
Cc1c(C(=O)N2CCN(c3ccc(F)cc3)CC2)oc2c1C(=O)CCC2	87.3% (active)
COc1ccccc1CNC(=O)C1CCN(c2nc3ccccc3o2)CC1	15.8%
CO[C@H]1CN(C)C(=O)c2ccc(NC(=O)C3CC3)cc2OC[C@@H](C)N(C)C[C@H]1C	2.87%
CN(C)CCCNC(=O)C[C@H]1C=C[C@@H](NC(=O)Cc2cccnc2)[C@H](CO)O1	-16.4%
O=C(NCC[C@@H]1CC[C@H](NC(=O)C2CCCCC2)[C@@H](CO)O1)Nc1ccc(Cl)cc1	-9.47%
CCS(=O)(=O)N1[C@H](CO)[C@@H](c2ccc(C#CC(C)C)cc2)[C@@H]1C#N	-1.94%
COc1cccc(C(=O)Nc2ccc3c(c2)OC[C@H](C)N(C(C)=O)C[C@@H](C)[C@@H](OC)CN(C)C3=O)c1	5.61%
CC(=O)c1ccc(NC(=O)c2cc(-c3cccs3)on2)cc1	-12.8%
COCC(=O)Nc1ccc2c(c1)C(=O)N(C)[C@@H]1CC[C@H](CC(=O)NCC3CCCCC3)O[C@H]1CO2	13.3%
CNC[C@H]1Oc2cc(C#CCOC)ccc2S(=O)(=O)N([C@@H](C)CO)C[C@H]1C	-7.75%
C[C@H]1CN([C@@H](C)CO)C(=O)Cc2cc(NC(=O)CCCN(C)C)ccc2O[C@@H]1CN(C)Cc1ccc(-c2ccccc2)cc1	17.6%
COc1ccccc1-c1cn(CC[C@@H]2CC[C@@H](NC(=O)c3ccccc3F)[C@H](CO)O2)nn1	6.43%
Nc1ccc(C(=O)OCC(=O)NC2CCCc3ccccc32)cc1[N+](=O)[O-] (stereo unspecified)	150% (active)
Cc1cc(C)n2nc(SCC(=O)NC(=O)NCc3ccco3)nc2n1	-3.52%
C=CCN(C(=O)Nc1ccc2c(c1)nc(C)n2C)c1ccccc1	-0.158%
O=C(CSc1nc(-c2ccco2)cc(C(F)(F)F)n1)N1CCc2ccccc2C1	2.99%
CNC(=S)N/N=C/c1ccc(OCc2ccccc2)c(Br)c1	10.8%
COc1ccc(/C(O)=C2/C(=O)C(=O)N(CCCN(C)C)C2c2ccccc2)cc1OC (stereo unspecified)	14.8%
C=CCNC(=O)c1cc2nc(C3CC3)cc(C(F)F)n2n1	-17.9%
COc1ccc2ccccc2c1CNCc1ccccn1	88.1% (active)
CS(=O)(=O)Nc1ccc2c(c1)[C@H]1C[C@H](CC(=O)NCc3ccc(Cl)cc3)O[C@@H](CO)[C@H]1O2	-4.85%
COc1cccc(S(=O)(=O)N[C@H]2C=C[C@H](CC(=O)NC3Cc4ccccc4C3)O[C@@H]2CO)c1	4.32%
COc1ccc(OC)c(-c2csc(-c3cccs3)n2)c1	-1.11%
COc1ccc(C#Cc2cnc3c(c2)C(=O)N([C@H](C)CO)C[C@@H](C)[C@H](CN(C)C(=O)Nc2cccc(OC)c2)O3)cc1	114% (active)
